Results on 22 compounds are retold here after PubChem BioAssay (EPA / NIEHS).

Molecules are shown by their SMILES. Inconclusive results are not listed. Calls of active or inactive are those of the source. Rule for the calls, unless noted: active = hit-call score of the fitted dose curve at least 0.9, where 1 is the maximum; inactive = score below 0.9.

Read-out in experiment [1]: Monokine induced gamma interferon (MIG), CXCL9 (gene 4283)
In words: BSK_3C_MIG: BioMAP Diversity Plus: 3C Assay for Monokine induced gamma interferon (MIG) Biomarker Activity (AID 2283021).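 For AC50: MIG protein level measured by immunoassay in the treated endothelial cultures.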 Conditions: primary human endothelial cells (HUVEC); actives raise or lower the signal. An outline of the steps:
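After 24 h of treatment, human umbilical vein endothelial cultures (3C system) had their MIG biomarker level determined by ELISA, with DMSO serving as negative control.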

A short description of experiment [2]: BSK_3C_SRB: Viability Assessment in the BioMAP Diversity Plus: 3C Assay (AID 2283023).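 Note: fitted both ways against DMSO so a hit may be signal rise or drop.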 Conditions: primary human endothelial cells (HUVEC). An outline of the steps: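 Cells were dosed with chemical, cultured 24 h, fixed with 10% TCA, stained with 0.1% SRB and read at 560 nm. Human umbilical vein endothelium was used; DMSO served as negative control and baseline.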

Read-out in experiment [3]: Matrix Metallopeptidase 1 (MMP1), MMP1 (gene 4312)
Nature of the experiment: BSK_BE3C_MMP1: BioMAP Diversity Plus: BE3C Assay for Matrix Metallopeptidase 1 (MMP1) Biomarker Activity (AID 2283024). Conditions: primary human bronchial epithelial cells; actives raise or lower the signal. An outline of the steps:
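Dose cells, wait 24 h, run MMP1 ELISA; cells are human bronchial epithelial primaries. Both increases and decreases relative to DMSO counted.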

The nature of experiment [4]: BSK_3C_Vis: BioMAP Diversity Plus: 3C Assay for Morphology Visualization (AID 2283025).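 For AC50: light microscopy image of cell morphology used as background control.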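 Note: fitted both ways so gain or loss versus DMSO counts.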 The note with it: primary human endothelial cells (HUVEC). An outline of the steps:
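Endothelial cells from human umbilical vein were treated with test chemicals for 24 h and inspected by light microscopy for changes in cell conformation.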

Read-out in experiment [5]: Pselectin, SELP (gene 6403)
Nature of the experiment: BSK_4H_Pselectin: BioMAP Diversity Plus: 4H Assay for Pselectin Biomarker Activity (AID 2283026). The note with it: primary human endothelial cells (HUVEC); actives raise or lower the signal. The procedure, abridged:
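Human vascular endothelium from umbilical vein; P-selectin measured by ELISA at 24 h post-dose, with cytotoxicity checked by sulforhodamine B total-protein staining in parallel cultures (0.1% SRB after 10% TCA fixation, read at 560 nm).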

Experiment [6] can be described thus: BSK_4H_SRB: Viability Assessment in the BioMAP Diversity Plus: 4H Assay (AID 2283027).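 For AC50: curves fitted both ways versus DMSO so AC50 may be loss or gain.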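 Note: cells exposed to compound for 24 h before staining.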 The note with it: primary human endothelial cells (HUVEC). The procedure, abridged: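 Human umbilical vein endothelial cells, 24 h after chemical dosing; total protein measured by 0.1% sulforhodamine B staining after 10% TCA fixation, read at 560 nm. Bidirectional fitting against DMSO.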

Experiment [7] in a line: BSK_BE3C_SRB: Viability Assessment in the BioMAP Diversity Plus: BE3C Assay (AID 2283028).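 For AC50: fitted both ways so AC50 may mark signal gain or loss versus DMSO.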 Conditions: primary human bronchial epithelial cells. An outline of the steps: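 Overt cytotoxicity was assessed as total protein in confluent human primary bronchial epithelial cultures 24 h after chemical addition, using 0.1% sulforhodamine B staining read at 560 nm.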
Read-out in experiment [8]: Thrombomodulin, THBD (gene 7056)
Nature of the experiment: BSK_3C_Thrombomodulin: BioMAP Diversity Plus: 3C Assay for Thrombomodulin Biomarker Activity (AID 2283029). Conditions: primary human endothelial cells (HUVEC); actives raise or lower the signal. The procedure, abridged: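 Thrombomodulin ELISA, human primary HUVEC, 24 h post-dose; data fitted in both directions relative to DMSO.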

The target in experiment [9] is human Vitamin D Receptor (VDR), VDR (gene 7421) (UniProt P11473). Nature of the experiment: ATG_VDR_TRANS: Attagene TRANS-FACTORIAL HepG2 Assay for human Vitamin D Receptor (VDR) (AID 2283022; active = hit-call score of the fitted dose curve at least 0.9, where 1 is the maximum). The procedure, abridged:
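Fluorescence of labelled reporter cDNA fragments, resolved by capillary electrophoresis, gives mRNA induction after 24 h treatment of HepG2 cells carrying transfected Gal4-fusion reporter units. Activity is fitted in the positive direction with DMSO as baseline.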

Read-out in experiment [10]: Urokinase-type plasminogen activator receptor (uPAR), PLAUR (gene 5329)
Nature of the experiment: BSK_4H_uPAR: BioMAP Diversity Plus: 4H Assay for Urokinase-type plasminogen activator receptor (uPAR) Biomarker Activity (AID 2283030). The note with it: primary human endothelial cells (HUVEC); actives raise or lower the signal. An outline of the steps: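 Chemicals are dosed onto human vascular endothelial primary cells (umbilical vein). After 24 h, uPAR is read by ELISA. Gain or loss of signal is fitted relative to DMSO.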

human Vitamin D Receptor (VDR), VDR (gene 7421), sequence (P11473 whole entry, looked up, the tested form may be a part): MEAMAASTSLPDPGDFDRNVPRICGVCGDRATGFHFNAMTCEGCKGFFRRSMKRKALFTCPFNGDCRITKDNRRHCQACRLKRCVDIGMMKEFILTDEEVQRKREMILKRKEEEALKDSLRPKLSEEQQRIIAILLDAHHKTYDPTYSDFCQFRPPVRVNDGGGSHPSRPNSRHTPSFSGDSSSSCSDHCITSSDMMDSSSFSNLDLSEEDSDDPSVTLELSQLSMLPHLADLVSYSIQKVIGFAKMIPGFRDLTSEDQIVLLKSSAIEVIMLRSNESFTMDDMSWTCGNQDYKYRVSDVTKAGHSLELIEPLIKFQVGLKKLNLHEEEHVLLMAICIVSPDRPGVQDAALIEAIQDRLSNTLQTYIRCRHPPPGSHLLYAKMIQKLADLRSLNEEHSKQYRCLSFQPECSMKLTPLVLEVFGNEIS

As usually defined, the AC50 is the concentration at which the activity in the assay is half-maximal. `CN[C@H]1CC[C@@H](c2ccc(Cl)c(Cl)c2)c2ccc(S(N)(=O)=O)cc21`: the concentration at half-maximal activity (AC50) in [1] was 37.8 µM (active); in [2], 16 µM (active); in experiment [3], 31.8 µM (active); in [4] it was 14.4 µM (active); in [5] it was 9.02 µM (active); in experiment [6], 18.2 µM (active). For the same compound, the half-maximal activity concentration (AC50) in experiment [7] is 34 µM (active); in experiment [8], 4.65 µM (active).
Regarding `CCOC(=O)CCC(=O)OCC`, the result in [1], in experiment [2], in experiment [3], in experiment [4], in experiment [5] and in experiment [6] was inactive. The outcome in experiment [7] and in experiment [8] was inactive.
Take `CC(C)c1ccc(C(=O)N=C(N)N)cc1S(C)(=O)=O`: the result in experiment [1], in experiment [2], in experiment [3], in [4], in experiment [5] and in experiment [6] was inactive. Moreover, the result in [7] and in [8] was inactive.
On to `CCCCCCCC=O`, for which the result in [1], in experiment [9], in experiment [2], in [3], in experiment [4] and in experiment [5] was inactive. In addition, the outcome in experiment [6], in experiment [7], in [8] and in experiment [10] was inactive.
As for `Cc1cc(NC(=O)C(=O)O)cc(C)c1Oc1ccc(O)c2c1CCC2`, the result in experiment [1], in experiment [9], in experiment [2], in experiment [3], in experiment [4] and in [5] was inactive. Further, the outcome in experiment [6], in experiment [7], in [8] and in [10] was inactive.
`CCCCCCCCCCCCCO`: the AC50 was 37.4 µM (active) in experiment [1]; 32.1 µM (active) in [2]; 20.6 µM (active) in experiment [3]; 38.6 µM (active) in experiment [4]; 35.1 µM (active) in [5]; 31.8 µM (active) in [6]. In addition, in [10], the AC50 was 38.9 µM (active). Moreover, the compound was classed as inactive in experiment [9], in experiment [7] and in experiment [8].
For the compound `Cc1ccc(C(C)C)c(O)c1`, the outcome in experiment [1], in [2], in experiment [3], in experiment [4], in experiment [5] and in [6] was inactive. Also, the result in [7] and in experiment [8] was inactive.
For `C[Si]1(C)O[Si](C)(C)O[Si](C)(C)O[Si](C)(C)O1`, the result in [1], in [2], in experiment [3], in [4], in [5] and in experiment [6] was inactive. Also, the outcome in experiment [7] and in experiment [8] was inactive.
For the compound `Cc1ccc(Cl)cc1`, the outcome in experiment [1], in [9], in experiment [2], in [3], in experiment [4] and in experiment [5] was inactive. The result in experiment [6], in [7], in [8] and in experiment [10] was inactive.
Consider `C1CCC(SSC2CCCCC2)CC1`, for which the outcome in experiment [1], in experiment [9], in experiment [2], in [3], in [4] and in [5] was inactive. In addition, the result in experiment [6], in experiment [7], in experiment [8] and in [10] was inactive.
In the case of `CCOc1ccc2c(c1)C(C)=CC(C)(C)N2`, the outcome in experiment [1], in experiment [2], in [3], in [4], in experiment [5] and in experiment [6] was inactive. Also, the outcome in [7], in [8] and in [10] was inactive. Also, the AC50 in [9] is 150 µM (active).
With `O=C(O)Cc1ccccc1Nc1c(Cl)cccc1Cl`, the result in experiment [1], in [9], in experiment [2], in experiment [3], in experiment [4] and in experiment [5] was inactive. The outcome in experiment [6], in [7], in experiment [8] and in experiment [10] was inactive.
In the case of `Cc1cccc([N+](=O)[O-])c1C`, the result in [1], in experiment [9], in [2], in experiment [3], in [4] and in [5] was inactive. For the same compound, the outcome in experiment [6], in experiment [7], in [8] and in experiment [10] was inactive.
For `CNCc1cc(F)ccc1Oc1ccc(Cl)c(Cl)c1`, the outcome in experiment [1], in [9], in experiment [3], in [4], in experiment [7] and in [8] was inactive. In addition, the concentration at half-maximal activity (AC50) in experiment [2] was 27.6 µM (active); in [5], 26 µM (active); in experiment [6], 26.1 µM (active); in experiment [10], 26.9 µM (active).
For `O=c1c(O)c(-c2ccc(O)c(O)c2)oc2cc(O)cc(O)c12`, the result in experiment [1], in experiment [3], in experiment [7] and in [8] was inactive. The half-maximal activity concentration (AC50) in experiment [2] was 15.3 µM (active); in [4], 37.5 µM (active); in experiment [5], 16.6 µM (active); in experiment [6], 30.1 µM (active).
For `Nc1nc(N)c2nc(CNc3ccc(C(=O)N[C@@H](CCC(=O)O)C(=O)O)cc3)cnc2n1`, the result in [1], in experiment [9], in experiment [2], in experiment [3], in experiment [4] and in [5] was inactive. Also, the outcome in experiment [6], in [7], in experiment [8] and in experiment [10] was inactive.
For the compound `CCCCCCCCCCCCCCCC`, the outcome in experiment [1], in experiment [2], in experiment [3], in [4], in [5] and in experiment [6] was inactive. For the same compound, the outcome in experiment [7], in experiment [8] and in experiment [10] was inactive.
Turning to `CCCCc1ccc2c(n1)[C@@H](c1ccc(OC)cc1C[C@H](C)C(=O)O)[C@H](C(=O)O)[C@H]2c1ccc2c(c1)OCO2`, the result in experiment [1], in [2], in [3], in experiment [4], in experiment [5] and in experiment [6] was inactive. In addition, the result in [7] and in experiment [8] was inactive.
As to `Oc1ccc2c(c1)OC[C@@H](N1CCC(O)(c3ccc(F)cc3)CC1)[C@H]2O`, the result in experiment [1], in experiment [2], in experiment [3], in [4], in experiment [5] and in experiment [6] was inactive. The result in experiment [7], in [8] and in experiment [10] was inactive.
With `OC[C@@H](O)[C@@H](O)[C@H](O)[C@H](O)CO`, the result in experiment [1], in experiment [2], in experiment [3], in [4], in experiment [5] and in [6] was inactive. The outcome in experiment [7], in experiment [8] and in experiment [10] was inactive.
With `FC(F)(F)C(F)(F)C(F)(F)C(F)(F)C(F)(F)C(F)(F)CCI`, the result in experiment [1], in experiment [2], in [3], in [4], in [5] and in [6] was inactive. Besides, the outcome in experiment [7], in [8] and in experiment [10] was inactive.
With `NCCO`, the result in experiment [1], in [2], in experiment [3], in experiment [4], in experiment [5] and in experiment [6] was inactive. For the same compound, the outcome in experiment [7], in experiment [8] and in experiment [10] was inactive.
